The source of these data is PubChem BioAssay (NCATS).

The nature of assay [1]: Viability qHTS for spleen associated tyrosine kinase inhibitor (SYKi) naive MV4-11 cells (AID 1963823). Also: nearly all actives have a fitted effect of over 40% in size. In short, it runs like this:
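In this viability screen, compounds acted on SYK inhibitor naive MV4-11 cells for three days (72 hr, 37 C). Remaining viable cells were measured by CellTiter-Glo luminescence following a 10 min room-temperature development.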
For orientation: qHTS replaces the single test concentration by a dilution series.

Assay [2] can be described thus: Viability qHTS for spleen associated tyrosine kinase inhibitor (SYKi) drug resistant MV4-11 cells (AID 1963824). Also: nearly all actives have a fitted effect of over 35% in size. The method, boiled down: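 SYK-inhibitor-resistant MV4-11 AML cells were seeded at 500 per well onto compound and cultured 72 hours (37 °C, 5% CO2). CellTiter-Glo was then added, and after 10 min at room temperature, luminescence gave viability.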
A short description of assay [3]: Quantitative highthroughput screen to assess conditional lethalithy of P12 Ichikawa cells grown in RPMI1640 with dialyzed fetal bovine serum (RPMI+ds) (AID 1963880). Also: nearly all actives have a fitted effect of over 35% in size. As to conditions: Potency: P12-Ichikawa viability. The method, boiled down: (§1)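 Each medium arm—HPLM with 10% dialyzed FBS, or RPMI1640 with 5 mM glucose and 10% untreated or dialyzed FBS—was screened against an 11-point, 3-fold compound titration for 48 h at 37 °C, with CellTiter-Glo luminescence as endpoint.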

A short description of assay [4]: Quantitative highthroughput screen to assess conditional lethalithy of P12 Ichikawa cells grown in RPMI1640 with untreated serum (RPMI+s) (AID 1963881). Also: nearly all actives have a fitted effect of over 35% in size. As to conditions: Potency: viability. The method, boiled down:
as §1

A short description of assay [5]: Quantitative highthroughput screen to assess conditional lethalithy of SEM cells grown in Human Plasma-Like Medium with dialyzed fetal bovine serum (HPLM+ds) (AID 1963882). Also: nearly all actives have a fitted effect of over 35% in size. As to Viability: series mostly up to about 46 µM. The method, boiled down:
as §1

Assay [6] can be described thus: Quantitative highthroughput screen to assess conditional lethalithy of SEM cells grown in RPMI1640 with unreated serum (RPMI+s) (AID 1963883). Also: nearly all actives have a fitted effect of over 35% in size.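 As to Viability: 100% = DMSO wells and 0% = empty wells without cells.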 The method, boiled down:
as §1

Assay [7] in a line: Quantitative highthroughput screen to assess conditional lethalithy of SEM cells grown in RPMI1640 with dialyzed fetal bovine serum (RPMI+ds) (AID 1963884). Also: nearly all actives have a fitted effect of over 35% in size.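 As to Viability: series mostly up to about 46 µM; 100% = DMSO control wells and 0% = empty wells without cells.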 In short, it runs like this:
as §1

Assay [8] in a line: Cellular viability qHTS for adrenocortical cancer (ACC) cell line SW-13 (AID 1963989). Also: nearly all actives have a fitted effect of over 65% in size.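 As to activity (max response): cells grown in serum-free medium with ITS supplement; % is scaled to controls: 0 for no effect and ±100 for the full control effect.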 The conditions noted are these: SW-13 ACC cells viability, CellTiter-Glo, 48 h; activity (max response): stronger effect = lower value. The method, boiled down:
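Here, serum-free SW-13 cultures were dosed up to 46 uM. Following 48 h, ATP-dependent luminescence (CellTiter-Glo) reported viable cells, and logistic modeling produced IC50 values.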

Assay [9] can be described thus: Cellular viability qHTS for adrenocortical cancer (ACC) cell line NCI-H295R (AID 1963990). Also: nearly all actives have a fitted effect of over 60% in size. The method, boiled down: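 Viability of NCI-H295R after 48 h of treatment (final up to 46 uM) measured through cellular ATP luminescence.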
Assay [10] is described as follows: Quantitative highthroughput screen to assess conditional lethalithy of P12 Ichikawa cells grown in Human Plasma-Like Medium with dialyzed fetal bovine serum (HPLM+ds) (AID 1963879). Also: nearly all actives have a fitted effect of over 35% in size. As to Viability: series mostly up to about 46 µM. As to conditions: Potency: viability. The method, boiled down:
as §1

Each structure is given as a SMILES string. “And” between values parts separate entries of the source, which are not always exact repeats. Identical values can stand only once. Inconclusive results are not listed. A structure can be active in one record and inactive in another. The source made the active and inactive calls. Calls follow the shape of the dose curve; as a rule, active = well fitted curve in the direction sought with a large enough effect; inconclusive = small, poorly fitted or top-dose-only effect, or another doubt; inactive = no such curve, though single readings can be large; an effect the other way counts as inactive or inconclusive.
Potency is read from the fitted curve at half-maximal effect.

`NCCCCNCCCN`: the Potency in assay [1] was 5.9 µM (active); in assay [2] it was 5.9 µM (active); in assay [3] it was 23.5 µM (active); in assay [4] it was 18.7 µM (active); in assay [5], 11.8 µM (active); in [6], 13.2 µM (active). Besides, in assay [7], the Potency is 11.8 µM (active). In addition, the activity (max response) in assay [8] is 4.66% (inactive). The Potency entry in [9] was “inactive”.

Take `CCN1CCC(n2cc(CNc3cc(Cl)c4ncc(C#N)c(Nc5ccc(F)c(Cl)c5)c4c3)nn2)CC1`: the Potency in [1] was 13 µM (active); in assay [2], 11.6 µM (active); in [10], 4.18 µM (active); in assay [4], 18.7 µM (active); in assay [5] it was 18.7 µM (active); in [6], 3.32 µM (active). Moreover, the Potency in assay [7] is 13.2 µM (active); in [9], 31.6 µM (active).

Regarding `CCC[C@H](N[C@@H](C)C(=O)N1[C@@H]2CCCC[C@H]2C[C@H]1C(=O)O)C(=O)OCC`, the Potency result in assay [1], in assay [2], in assay [10], in assay [5], in [6] and in assay [7] was “inactive” in each case. Also, the Potency entry in [9] is “inactive”. Moreover, the activity (max response) in assay [8] was 2.75% (inactive).

Consider `CCc1cccc(CC)c1NC(=O)N1Cc2[nH]nc(NC(=O)c3ccc(N4CCN(C)CC4)cc3)c2C1`, for which the Potency in [1] is 1.46 µM (active) and 1.66 µM (active); in assay [2], 1.03 µM (active) and 1.05 µM (active); in [10] it was 1.87 µM (active); in assay [5] it was 4.18 µM (active); in assay [6], 1.66 µM (active); in assay [7], 1.66 µM (active).

Regarding `Cc1cc(C(C)(C)C)c(O)c(C)c1CC1=NCCN1`, the Potency result in assay [1], in assay [2] and in assay [9] was “inactive” each time. For the same compound, the Potency in assay [10] is 8.33 µM (active); in assay [4], 10.5 µM (active). Further, the activity (max response) in assay [8] was -5.66% (inactive) and -4.23% (inactive).

As to `Nc1ncnc2c1c(-c1cnc3[nH]ccc3c1)nn2C1CCCC1`, the Potency in assay [1] is 920 nM (active) and 590 nM (active); in [2], 1.16 µM (active) and 1.18 µM (active); in [3], 1.48 µM (active); in [5], 5.26 µM (active); in [6] it was 3.72 µM (active); in [7] it was 5.9 µM (active). Besides, the Potency in [8] is 5.01 µM (active).

Turning to `NC(=O)Nc1sc(-c2ccc(F)cc2)cc1C(N)=O`, the Potency in [1] is 1.86 µM (active); in [2] it was 3.32 µM (active); in assay [5], 16.6 µM (active); in assay [6], 1.32 µM (active); in assay [7], 14.8 µM (active); in assay [9] it was 25.1 µM (active). For the same compound, in [8], the activity (max response) was -22.4% (inactive).

For `COc1cc(Oc2ccnc3cc(OC)c(OC)cc23)ccc1NC(=O)NC(C)c1nccs1` (stereo not drawn), the Potency entry in assay [1] was “inactive and 7.42 µM (active)”; in assay [2], 14.8 µM (active); in assay [6] it was 33.2 µM (active).

As to `CN1CC(=O)N/C1=N/C(=O)Nc1cccc(Cl)c1`, the Potency result in assay [1] and in assay [2] was “inactive” in each case. Also, the activity (max response) in assay [8] was 2.23% (inactive).

On to `COc1ccc2cc3[n+](cc2c1OC)CCc1cc2c(cc1-3)OCO2`, for which the Potency in [1] is 4.22 µM (active) and 1.48 µM (active); in assay [2], 1.68 µM (active) and 934 nM (active); in [4] it was 18.7 µM (active); in assay [6], 20.9 µM (active); in assay [7], 18.7 µM (active); in [8] it was 10.3 µM (active) and 8.91 µM (active). Moreover, in assay [9], the Potency entry was “inactive”.

As for `NC1(c2ccc(-c3nc4ccn5c(=O)[nH]nc5c4cc3-c3ccccc3)cc2)CCC1`, the Potency in [1] was 3.72 µM (active); in assay [2], 11.9 µM (active) and 8.2 µM (active) and 5.9 µM (active); in assay [5] it was 1.66 µM (active); in [6], 2.09 µM (active); in [7] it was 1.48 µM (active); in [8], 20.6 µM (active) and 17.8 µM (active). In addition, the Potency in [9] is 10.3 µM (active) and 7.94 µM (active).

Consider `CCN(CC)CCOC(=O)c1ccc(N)cc1`, for which the Potency result in assay [1] and in assay [2] was “inactive” in each case. In assay [8], the activity (max response) is 7.42% (inactive).

With `CN(C)Cc1cccc(N=C(c2ccccc2)c2c(O)[nH]c3cc(C(=O)N(C)C)ccc23)c1`, the Potency in assay [1] was 2.95 µM (active); in [2], 7.42 µM (active); in assay [5], 16.6 µM (active); in assay [6], 7.43 µM (active); in assay [7], 10.5 µM (active). The Potency result in assay [9] is “inactive”.

`CNC(=O)c1ccccc1Nc1nc(Nc2ccc(N3CCOCC3)cc2OC)ncc1Cl`: the Potency in assay [1] was 184 nM (active) and 132 nM (active); in assay [2] it was 326 nM (active) and 296 nM (active); in [4], 6.62 µM (active); in assay [5], 2.09 µM (active); in assay [6] it was 1.87 µM (active); in assay [8], 5.62 µM (active). For the same compound, in [9], the Potency was 0.631 µM (active).

Turning to `CC(=O)Nc1nc(C)c(-c2ccc(Cl)c(S(=O)(=O)NCCO)c2)s1`, the Potency is 0.82 µM (active) in assay [1]; 0.92 µM (active) in assay [2]; 4.18 µM (active) in assay [5]; 2.64 µM (active) in [6]; 17.8 µM (active) in [8]; 25.1 µM (active) in [9].

On to `O=c1[nH]cnc2c1ncn2[C@@H]1O[C@H](CO)[C@@H](O)[C@H]1O`, for which the Potency entry in assay [1] and in [2] was “inactive” in each case. Further, in assay [8], the activity (max response) is 4.44% (inactive).

For the compound `CC(C)n1nc(-c2ccc3oc(N)nc3c2)c2c(N)ncnc21`, the Potency in assay [1] is 36.6 nM (active) and 29.5 nM (active); in assay [2], 73.1 nM (active) and 46.8 nM (active); in assay [5], 0.0332 µM (active); in assay [6], 0.0469 µM (active); in assay [8] it was 0.1 µM (active); in [9], 0.0708 µM (active).

Take `Cc1cc(OCCOCC[N+](C)(C)Cc2ccccc2)ccc1C(C)(C)CC(C)(C)C`: the Potency in assay [1] was 3.35 µM (active); in [2], 2.66 µM (active); in assay [8], 5.8 µM (active).

As to `C[C@@H]1CCN(C(=O)[C@H](CCCN=C(N)N)NS(=O)(=O)c2cccc3c2NC[C@H](C)C3)[C@@H](C(=O)O)C1`, the Potency entry in [1] and in assay [2] was “inactive” in each case. Besides, the activity (max response) in [8] was 1.57% (inactive).
